Molecules are shown by their SMILES. In all, about 77,000 compounds went through this assay and about 4,600 (6%) were called active. Roughly 1% stayed inconclusive and do not appear here.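 The calls were made as follows: active = mean inhibition above about 93%, with at least 55% of replicates each passing it (limit read from the data, passing the limit was not always enough); inconclusive = only one of those two conditions holds; inactive = neither condition holds.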 For the sample, actives were picked, then their nearest neighbours and some compounds at random.

For 62 molecules, inhibition results are on record in PubChem BioAssay AID624255 (Broad Institute, 2012).

The nature of the assay: T. cruzi intracellular proliferation inhibitors, primary screen, cell-based, beta-gal Tulahuen parasites, NIH3T3 host, luminescence (AID 624255). Conditions: T. cruzi beta-gal in NIH3T3, GalScreen luminescence, 90 h; at 8.34 µM; stronger effect = higher value.
The term inhibition denotes the change of the read-out against control, counted positive when it falls. As to `O=C(C[C@@H]1CC[C@@H]2[C@H](COC[C@H](O)CN2S(=O)(=O)c2ccc(F)cc2)O1)NCc1ccc(Cl)c(Cl)c1`, the inhibition is 54.2% (inactive). As to `COc1ccc(NC(=O)Nc2ccc3c(c2)C(=O)N([C@H](C)CO)C[C@H](C)[C@H](CN(C)Cc2ccncc2)OCCCC[C@H](C)O3)cc1`, the inhibition was 97.9% (inactive). The same measure for `C[C@@H]1CN([C@H](C)CO)C(=O)Cc2cc(NC(=O)Cc3ccccc3)ccc2O[C@H]1CN(C)Cc1ccc(Oc2ccccc2)cc1`: 99.8% (active). The same measure for `COc1cccc(NC(=O)N(C)C[C@H]2OCc3ccccc3-c3ccccc3C(=O)N([C@H](C)CO)C[C@@H]2C)c1`: -8.4% (inactive); for `COc1ccc(NC(=O)N2C[C@H](O)COC[C@H]3O[C@@H](CC(=O)N4CCN(C)CC4)CC[C@@H]32)cc1`: 7.94% (inactive). For `CNC[C@H]1OCCCC[C@@H](C)Oc2ccc(NC(=O)Nc3ccc(C(F)(F)F)cc3)cc2C(=O)N([C@H](C)CO)C[C@H]1C`, the inhibition is 69.3% (inactive).

As for `CCC(=O)NC[C@H]1[C@@H](c2ccc(C3=CCCC3)cc2)[C@@H](CO)N1C(=O)C1CC1`, the inhibition was 21.5% (inactive). The same measure for `C[C@@H]1CN([C@@H](C)CO)C(=O)c2cc(NC(=O)Nc3ccc4c(c3)OCO4)ccc2O[C@@H](C)CCCCO[C@@H]1CN(C)C(=O)Nc1ccc2c(c1)OCO2`: -7.76% (inactive); for `CO[C@@H]1CN(C)C(=O)c2ccc(NC(=O)c3ccc(F)cc3)cc2OC[C@H](C)N(C(=O)c2ccc(F)cc2)C[C@@H]1C`: 33.4% (inactive). The same measure for `O=C(NC[C@@H]1[C@@H](c2ccccc2)[C@@H](CO)N1Cc1ccccn1)C1CCC1`: 31.9% (inactive). To `Cc1noc(C)c1S(=O)(=O)N(C)C[C@@H]1OCCCC[C@@H](C)Oc2ccc(NC(=O)c3ccccc3)cc2C(=O)N([C@@H](C)CO)C[C@@H]1C` belongs 14.7% (inactive); to `C[C@@H]1CN([C@H](C)CO)S(=O)(=O)c2ccc(-c3cccc(F)c3)cc2O[C@H]1CN(C)S(=O)(=O)c1ccc(F)cc1`, 118% (active). On to `C[C@@H]1CN([C@H](C)CO)C(=O)c2cc(/C=C/c3ccccc3)cnc2O[C@@H]1CN(C)Cc1ccncc1`, for which the inhibition was 96.3% (active). The same measure for `CC(C)C#Cc1ccc([C@H]2[C@H](CO)N3CCCCN(C(=O)NC(C)C)C[C@@H]23)cc1`: 104% (active); for `C[C@H](CO)N1C[C@H](C)[C@H](CN(C)C(=O)Nc2ccc(C(F)(F)F)cc2)OCCCC[C@H](C)Oc2ccc(NC(=O)C3CCCCC3)cc2C1=O`: 99.4% (active). The same measure for `COc1cccc(C(=O)Nc2ccc3c(c2)C(=O)N(C)[C@@H]2CC[C@H](CC(=O)NCC4CC4)O[C@@H]2CO3)c1`: 22.9% (inactive); for `COc1cccc(S(=O)(=O)N[C@H]2CC[C@H](CCN)O[C@H]2CO)c1`: -31.7% (inactive). The same measure for `CC(C)NC(=O)N(C)C[C@H]1OCCCC[C@@H](C)Oc2ccc(NC(=O)Nc3cccc4ccccc34)cc2C(=O)N([C@H](C)CO)C[C@@H]1C`: 33.3% (inactive); for `O=C(C[C@@H]1CC[C@@H]2[C@H](COC[C@H](O)CN2C(=O)Cc2ccccc2)O1)NC1CCC1`: 27.2% (inactive). Consider `O=S(=O)(Cc1ccccc1)N1CCCCN2[C@H](CO)[C@@H](c3ccc(-c4cncnc4)cc3)[C@H]2C1`, for which the inhibition was 91% (inactive). The same measure for `Cc1noc(C)c1NC(=O)Nc1ccc2c(c1)C(=O)N([C@H](C)CO)C[C@@H](C)[C@H](CN(C)S(=O)(=O)c1ccc(Cl)cc1)OCCCC[C@H](C)O2`: 53.3% (inactive); for `N#C[C@@H]1[C@@H](c2ccc(-c3ccccc3F)cc2)[C@@H](CO)N1C(=O)C1CC1`: 71.7% (inactive); for `CCCC#Cc1ccc2c(c1)O[C@@H](CN(C)CCC)[C@@H](C)CN([C@H](C)CO)S2(=O)=O`: 63.4% (inactive). The same measure for `OC[C@@H]1[C@H](c2ccc(C3=CCCC3)cc2)[C@H]2CN(Cc3ccncc3)CCCCN12`: 75.8% (inactive); for `O=C(Nc1ccc(-c2ccccc2)cc1)[C@@H]1[C@@H](CO)[C@@H]2Cn3c(cccc3=O)[C@H]1N2Cc1ccncc1`: 10.3% (inactive).

On to `CCCN(C)C[C@H]1OCCCC[C@@H](C)Oc2ccc(NC(=O)CCC(F)(F)F)cc2C(=O)N([C@H](C)CO)C[C@H]1C`, for which the inhibition was 67.3% (inactive). Turning to `COc1ccc(CN(C)C[C@@H]2OCCCC[C@H](C)Oc3ccc(NS(C)(=O)=O)cc3C(=O)N([C@@H](C)CO)C[C@H]2C)cc1`, the inhibition is 0.374% (inactive). The same measure for `COc1ccccc1-c1ccc2c(c1)O[C@@H](CN(C)C)[C@H](C)CN([C@H](C)CO)S2(=O)=O`: 102% (active); for `COc1ccc(S(=O)(=O)N(C)C[C@H]2Oc3ccc(NC(=O)Nc4ccccc4)cc3CC(=O)N([C@H](C)CO)C[C@@H]2C)cc1`: -16.8% (inactive); for `CN1C(=O)c2cc(NC(=O)c3cnccn3)ccc2OC[C@@H]2O[C@H](CC(=O)NC3CCC3)CC[C@@H]21`: 7.25% (inactive). Take `C[C@@H](O)C#Cc1ccc([C@H]2[C@H]3CN(C(=O)c4ccc5c(c4)OCO5)CCCCN3[C@H]2CO)cc1`: the inhibition is 26% (inactive). To `CC(=O)N(C)C[C@H]1Oc2cc(C#CCN(C)C)ccc2S(=O)(=O)N([C@@H](C)CO)C[C@@H]1C` belongs 106% (active); to `COCC(=O)N(C)C[C@H]1[C@@H](c2ccc(-c3cccnc3)cc2)[C@H](CO)N1C(C)=O`, 84.3% (inactive). Take `COc1ccc(NC(=O)N(C)C[C@@H]2OCCCC[C@@H](C)Oc3ccc(NS(=O)(=O)c4cn(C)cn4)cc3C(=O)N([C@@H](C)CO)C[C@H]2C)cc1`: the inhibition is 18.4% (inactive).

`CC(C)NC(=O)N(C)C[C@H]1OCCCC[C@H](C)Oc2ccc(NS(=O)(=O)c3ccc(Cl)cc3)cc2C(=O)N([C@@H](C)CO)C[C@H]1C`: the inhibition was -6.73% (inactive). The same measure for `CN1c2ccc(-c3cccc(C#N)c3)cc2[C@H]2[C@H](CCN2S(=O)(=O)c2cccc(F)c2)[C@@H]1CO`: 41.7% (inactive); for `COCC(=O)N1C[C@H]2[C@@H](c3ccccc31)[C@@H](CO)N2Cc1ccccc1`: -14.2% (inactive). The same measure for `Cc1noc(C)c1S(=O)(=O)Nc1ccc2c(c1)C(=O)N([C@@H](C)CO)C[C@@H](C)[C@H](CN(C)S(=O)(=O)c1ccc(Cl)cc1)OCCCC[C@H](C)O2`: 96.3% (active).

In the case of `C[C@@H]1CN([C@H](C)CO)C(=O)c2cc(NS(=O)(=O)c3ccccc3)ccc2O[C@@H](C)CCCCO[C@@H]1CN(C)C(=O)CCC(F)(F)F`, the inhibition was -2.2% (inactive). The same measure for `C/C=C/c1ccc([C@H]2[C@@H](CO)N(C(C)=O)[C@H]2CNC(=O)c2ccncc2)cc1`: 72.7% (inactive); for `O=C(C[C@H]1C=C[C@H](NC(=O)C2CCOCC2)[C@@H](CO)O1)NCC1CC1`: -20.7% (inactive). For the molecule `COc1cccc(NC(=O)C[C@H]2CC[C@@H]3[C@H](COc4ccc(NC(C)=O)cc4C(=O)N3C)O2)c1`, the inhibition was -37.9% (inactive). As to `CN(C)C(=O)c1ccc(-c2ccc3c(c2)[C@H]2[C@H](CCN2C(=O)c2ccc4c(c2)OCO4)[C@H](CO)N3)cc1`, the inhibition was 99.5% (active). To `O=C(C[C@H]1CC[C@H]2[C@@H](COC[C@@H](O)CN2Cc2cccc(C(F)(F)F)c2)O1)NCc1ccncc1` belongs 73.9% (inactive); to `CCCC#Cc1ccc2c(c1)O[C@H](CN(C)C(=O)CC)[C@@H](C)CN([C@H](C)CO)S2(=O)=O`, 94.9% (active).

Regarding `C[C@@H]1CN([C@@H](C)CO)S(=O)(=O)c2ccc(-c3cncnc3)cc2O[C@@H]1CN(C)C(=O)C1CC1`, the inhibition was 21.1% (inactive). To `C[C@H]1CN([C@@H](C)CO)C(=O)c2cc(-c3cccc(F)c3)cnc2O[C@@H]1CN(C)S(C)(=O)=O` belongs 36.8% (inactive); to `C[C@@H]1CN([C@@H](C)CO)S(=O)(=O)c2ccc(C#CCN(C)C)cc2O[C@@H]1CN(C)C(=O)CC1CC1`, 27.9% (inactive). To `CCCN(C)C[C@@H]1Oc2cc(C#CC3CCCCC3)ccc2S(=O)(=O)N([C@@H](C)CO)C[C@@H]1C` belongs 42.1% (inactive); to `CC=Cc1ccc2n(c1=O)C[C@@H]1[C@@H](CO)[C@H](C(=O)NCC3CC3)[C@H]2N1C(=O)c1ccccc1` (mixture of isomers), 35.2% (inactive).

As to `C[C@@H]1CCCCO[C@H](CN(C)CC2CC2)[C@@H](C)CN([C@H](C)CO)C(=O)c2cc(NC(=O)Nc3ccc(F)cc3)ccc2O1`, the inhibition was 18.3% (inactive). To `Cc1ccc(-c2cnc3c(c2)C(=O)N([C@H](C)CO)C[C@@H](C)[C@H](CN(C)Cc2ccccc2C(=O)O)O3)cc1` belongs -6.32% (inactive); to `C[C@H](CO)N1C[C@H](C)[C@@H](CN(C)C(=O)C2CC2)Oc2ncc(-c3cccc(C#N)c3)cc2C1=O`, 68.3% (inactive). For `Cc1ccc(S(=O)(=O)N[C@H]2CC[C@@H](CC(=O)NCCCN(C)C)O[C@H]2CO)cc1`, the inhibition was -52% (inactive). To `CCC(=O)N(C)C[C@H]1Oc2cc(-c3ccccc3F)ccc2S(=O)(=O)N([C@H](C)CO)C[C@@H]1C` belongs 81.3% (inactive); to `Cc1ccccc1-c1ccc2c(c1)O[C@H](CN(C)C)[C@@H](C)CN([C@H](C)CO)S2(=O)=O`, 30% (inactive); to `COc1cccc(S(=O)(=O)N[C@H]2CC[C@@H](CCN)O[C@H]2CO)c1`, 59% (inactive). For `CNC(=O)C[C@H]1CC[C@H]2[C@@H](COc3ccc(NS(=O)(=O)c4ccc(F)cc4)cc3C(=O)N2C)O1`, the inhibition was 17.2% (inactive). The same measure for `COc1ccccc1NC(=O)N1CCCCN2[C@H](C1)[C@H](c1ccc(-c3ccccc3)cc1)[C@@H]2CO`: 119% (active); for `Cc1ccc(S(=O)(=O)N(C)C[C@@H]2OCCCC[C@H](C)Oc3ccc(NS(=O)(=O)c4cn(C)cn4)cc3C(=O)N([C@H](C)CO)C[C@@H]2C)cc1`: 39.1% (inactive); for `C[C@@H]1CCCCO[C@@H](CN(C)S(=O)(=O)c2ccc(Cl)cc2)[C@H](C)CN([C@@H](C)CO)C(=O)c2cc(NC(=O)Cc3ccccc3)ccc2O1`: 98.6% (active). Turning to `N#C[C@H]1[C@@H](c2ccc(C3=CCCCC3)cc2)[C@@H](CO)N1C(=O)Cc1ccncc1`, the inhibition is 57.5% (inactive).
